In ChEMBL document CHEMBL4513216, “Probing the Open Global Health Chemical Diversity Library for Multistage-Active Starting Points for Next-Generation Antimalarials” (ACS Infect Dis, 2020):
The campaign covered roughly 69,000 compounds. About 8,600 (12%) showed an effect of 50% or more. Shown is part of a subset that was picked to be rich in strong results.

The molecules below were run on Plasmodium berghei (assay: Screen against P. berghei liver stage (PbLuc), transformed with Luciferase, at 10uM). Conditions: tested at 10 uM.
Assay type: functional, HepG2

| Compound | INHIBITION [%] |
| --- | --- |
| COc1ccc(Cl)cc1NCC(=O)NCc1cccnc1OC | -12.2 |
| Cc1nc(N2CCOCC2)nc2c1CCN(C(=O)N1CCCC1)CC2 | 39.5 |
| COc1nccnc1-c1cc(NC2CCCC2)nc2[nH]ccc12 | 60 |
| Cc1nc2cc(C(=O)N3C[C@@H](NS(C)(=O)=O)[C@H](C(C)C)C3)ccc2[nH]1 | 39 |
| Cc1cnn(CC(=O)N2CCC(c3ccn4nccc4n3)CC2)c1 | 32.7 |
| CCN(Cc1ccccc1)C(=O)c1cc(C2CCCN2C)ccn1 (stereo not drawn) | -31 |
| O=C(Cc1cccc(F)c1)NCCNCc1cccnc1 | 33.3 |
| COc1cccc(CN2CCC3(CC2)CCN(c2ncc(C)cn2)C3)c1 | 65.9 |
| COc1c(CNCc2ccc(CS(C)(=O)=O)cc2)c(C)nn1C | 43.2 |
| Cc1cc(N2CCN(C(=O)Cc3ccc4c(c3)OCO4)CC2)cc(C)n1 | 52.2 |
| Cc1noc(C)c1CN1CCC2(CC1)CN(c1ccccn1)CCO2 | -40.4 |
| Cc1cccc2c1OCCC2NCc1c(C(C)C)nn(C)c1N(C)C (stereo not drawn) | -41.2 |
| CCOC1CCN(C(=O)NCCc2ccn(-c3ccccc3)n2)CC1 | -10.1 |
| COc1ccccc1CC(C)CC(=O)O (stereo not drawn) | 29.3 |
| CN(CCNC(=O)Nc1cnn(C)c1)Cc1ccc(F)cc1 | 49.3 |
| CCOCC1CN(C(=O)COc2ccccc2C)Cc2ncn(C)c21 (stereo not drawn) | 24.6 |
| O=C(c1ccccc1)N1CCC[C@]2(C[C@@H](OCc3ccncc3)CO2)C1 | -13.7 |
| CN1CCC(N(C)C(=O)Nc2ccc(Cl)cc2)CC1 | -5.64 |
| Cc1cnn(CC2CCCN2C(=O)c2cnc(-c3ccco3)s2)c1 (stereo not drawn) | 15.5 |
| CCN(CC)CCNC(=O)CCc1c(C)nn(-c2ccccc2Cl)c1C | 48 |
| COC(=O)c1cc2n(n1)CCN(C(=O)c1csc(CN(C)C)n1)C2 | -4.96 |
| CCN(CC)C(CNCc1cc(F)cc(F)c1)c1ccco1 (stereo not drawn) | 34.1 |

| Compound | INHIBITION [%] |
| --- | --- |
| COC(=O)CCC(=O)N1CCc2[nH]nc(-c3ccc(F)c(F)c3)c2C1 | 15.9 |
| COCCCNC(=O)CN(C)C1CCCN(c2cccnn2)C1 (stereo not drawn) | -14.7 |
| CC(CCc1ccc(O)cc1)NC1CCN(C(=O)C(C)C)CC1 (stereo not drawn) | 42.1 |
| CCN1CCN(C(=O)c2cc(-c3ccc(C)o3)n[nH]2)[C@H]2CS(=O)(=O)C[C@H]21 | -1.04 |
| Cc1c(C(=O)NC(C)C(C)C)nnn1-c1cccc2c1CCN(C)C2 (stereo not drawn) | 11.8 |
| Cn1c(=O)c2c(n3ncnc13)NC(=O)CC2c1ccc(F)cc1 (stereo not drawn) | 54 |
| Cc1ccccc1C(=O)N1CCC2(CC1)CC(c1cnn(C)c1)CO2 (stereo not drawn) | 53.2 |
| CCc1nnc(C2Cc3ccccc3CN2Cc2cc(C)on2)o1 (stereo not drawn) | 68.1 |
| CC(C)OCCN1CCN(c2ccc(CN(C)C)cn2)CC1 | 25.4 |
| O=C(NCCc1ccn(-c2ccccc2)n1)N1CCC1 | 26.9 |
| COc1ccc(CC2CN(Cc3cncn3C)CCO2)cc1 (stereo not drawn) | 47.1 |
| COc1ccc(CCC(=O)N(C(C)C)C2CCOCC2)cc1 | -42.1 |
| CN(Cc1ccco1)C(=O)Nc1ccc(=O)n(C)c1 | 60.1 |
| CCc1cnc(CN(C)C2CCN(CC(=O)Nc3cc(C)on3)C2)o1 (stereo not drawn) | -32 |
| CCN(C(=O)NCc1ccccc1OC(F)F)C(C)c1cccnc1 (stereo not drawn) | 50.1 |
| COc1ccc(Nc2nc3c(C)nn(C)c3c(=O)n2C)cc1 | 9.04 |
| CSCCc1c(-c2ccccc2)ncn1CC(C)(C)N1CCOCC1 | 69.3 |
| CC(C)c1cc(C(=O)N2CCCC2c2nc(-c3ccccc3)no2)[nH]n1 (stereo not drawn) | 55.5 |
| O=C(Nc1cccnc1)c1nn(C2CCS(=O)(=O)C2)c2c1CCCC2 (stereo not drawn) | 36.6 |
| CC1CCN(CC(=O)N(C)CCc2noc(C3CC3)n2)C1=O (stereo not drawn) | -22.1 |
| O=C(c1ccc(Br)o1)N1CCN(Cc2ccc(OC(F)(F)F)cc2)CC1 | 90 |
| Cc1nnc2n1CCN(C(C(=O)NC(C)C)c1ccccc1)C2 (stereo not drawn) | 15.2 |

| Compound | INHIBITION [%] |
| --- | --- |
| Cc1nn(C)c2ncc(S(=O)(=O)N3CCCC(C)CC3)cc12 (stereo not drawn) | 45.1 |
| Cc1noc([C@@H]2C[C@H]3OCC[C@H]3N(Cc3ccoc3)C2)n1 | 15.9 |
| CCOc1cc(=O)n2c(c1C(=O)OCc1ccc(C)cc1)CCCC2 | 32.2 |
| CC(=O)N(C)Cc1cccc(NC(=O)N(C)Cc2nccs2)c1 | -49.3 |
| CNC(=O)NCC1CCC2(CCN(c3ncccn3)CC2)CO1 (stereo not drawn) | 15.8 |
| Cc1cc(C)n(CC2CCCN2CC(=O)N(C)Cc2ccc(C)o2)n1 (stereo not drawn) | 45.7 |
| CN1CC2(CCN(Cc3cccc(C#N)c3)CC2)CC1=O | 43.1 |
| Cc1cccc(C)c1OCCNC(=O)NC(C)c1nncn1C (stereo not drawn) | 50.4 |
| Cn1ccc(C(=O)NCc2cccc(Cn3ccnc3)c2)cc1=O | 31.4 |
| CC(O)CN1CCN(C(=O)c2cc(Cl)cc3cccnc23)CC1 (stereo not drawn) | 2.75 |
| CCC(C)N1Cc2c(C(=O)N3CCCC3)nn(C)c2C1 (stereo not drawn) | 23.1 |
| Cc1ccc(C(=O)Nc2cn[nH]c2)cc1F | 0.5 |
| CCC1=N[C@@]2(CC[C@@H]3CN(C(=O)NCc4ccccc4)C[C@@H]32)C(=O)N1C | 25 |
| CN(Cc1ccccc1)CC(O)Cn1cnc2c(Cl)cc(Cl)cc2c1=O (stereo not drawn) | 27.433 |
| Cc1nc(CN2CCCC(NCc3ccc(Cl)s3)C2)no1 (stereo not drawn) | 26.5 |
| O=C(c1cnc(-c2cnccn2)s1)N1CCCC(n2cccn2)C1 (stereo not drawn) | 10 |
| CCNC(=O)C1CCN(Cn2nc(-c3ccc(F)cc3)oc2=O)CC1 | 30.6 |
| CCn1ncc(-c2cc(C(F)(F)F)nc(N3CCC(N)CC3)n2)c1C | -1.84 |
| Nc1cc(CCC2CN(Cc3ccc4cc[nH]c4c3)CCO2)ccn1 (stereo not drawn) | 78.2 |
| CCOc1cc(CNc2nnn(C)n2)ccc1OCc1ccc(Cl)cc1 | 63.1 |
| CC(C)NC(=O)c1cc2c(c3ccccc3n2C)n1C(=O)N(C)C | 36.9 |
| CN(Cc1cccnc1)C1CCCN(Cc2noc(C3CC3)n2)C1 (stereo not drawn) | 57.45 |

| Compound | INHIBITION [%] |
| --- | --- |
| Cc1ccc(N2CCC3(CCCN(C(=O)c4cccnc4)C3)C2)nn1 (stereo not drawn) | 53.5 |
| CCC(CN1CCOCC1)n1cncc1-c1ccc2c(c1)CCN2CC (stereo not drawn) | 61.9 |
| Cc1ncnc2c1CCN(CC(=O)N(C)C)CC2 | 53 |
| NC(c1ccc(F)cc1)c1cccs1 (stereo not drawn) | 55 |
| O=C(Nc1ccc2c(c1)C(=O)NC2=O)c1ccc(Cl)s1 | -93.6 |
| Cc1noc(C)c1CN1CCO[C@H]2[C@H](Oc3ncccc3F)CC[C@@H]21 | 34.4 |
| CCOCCC(=O)NCc1ccnc(NC2CC2)c1 | 41.5 |
| Cc1csc(N2CCCN(C(=O)C3(C#N)CCCC3)CC2)n1 | -33.32 |
| COC(=O)Cn1c(=O)[nH]c2cn(-c3cccc(Cl)c3)c(=O)n21 | 33.7 |
| Fc1ccccc1CN1CCC[C@@H](Cn2nnc(-c3cccs3)n2)C1 | 22.62 |
| O=C(CC1CC1)N1Cc2nccn2CC(COc2cccnc2)C1 (stereo not drawn) | 13.5 |
| Cc1cc(C(=O)N2CC[C@@H]3CN(CCC(C)C)S(=O)(=O)[C@@H]3CC2)no1 | 6.27 |
| Cc1ccc(CN2CCN(C3CCC3)CC2CCO)o1 (stereo not drawn) | 46.6 |
| CN(C)S(=O)(=O)N1CCCC(c2cccc(Cc3ccc(F)cc3)n2)C1 (stereo not drawn) | 96 |
| CC[C@H]1N(CC2CCOCC2)CCC[C@]12CCC(=O)N2 | 27.5 |
| Cc1cc(CN2CCC(N(C)Cc3nnc(C4CC4)n3C)C2)on1 (stereo not drawn) | 19.2 |
| COCC1CN(C(=O)Nc2cc(Cl)cc(Cl)c2)CCO1 (stereo not drawn) | -42.9 |
| Cc1ncoc1C(=O)N1CCCC(c2ccc3c(N)nn(C)c3n2)C1 (stereo not drawn) | 5.2 |
| CN(C)[C@@H]1CCN(C(=O)NC2CCCC2)[C@H]1Cc1cnn(C)c1 | 21 |
| COCCC1COC2(CCN(C(=O)c3cccnc3)CC2)C1 (stereo not drawn) | 34.6 |
| CCc1ccc(CN2CC[C@H]3C[C@H](c4nnc(C)[nH]4)O[C@@H]3C2)o1 | -11.5 |
| CSc1ccc(C(C(=O)O)N2CCC(CO)CC2)cc1 (stereo not drawn) | 53.9 |

| Compound | INHIBITION [%] |
| --- | --- |
| Cc1nc(-c2ccsc2)ccc1C(=O)NCCC(=O)N1CCCC1 | 49.6 |
| O=C(CCc1cccc(Cl)c1)NS(=O)(=O)Cc1ccon1 | 35.1 |
| O=C(N1CCCO1)[C@@]12CCO[C@@H]1CCN(Cc1cccs1)C2 | 40.1 |
| CCc1nnc2n1CC(CNCc1nnc(C(C)(C)C)o1)CC2 (stereo not drawn) | 14.9 |
| Cc1csc(C(=O)N2CCCC(c3[nH]ncc3S(C)(=O)=O)C2)c1 (stereo not drawn) | 27.8 |
| CCN(Cc1nc(C)no1)C(=O)C1CC(=O)N(Cc2ccccn2)C1 (stereo not drawn) | -14.1 |
| CC(=O)Nc1c(C)noc1C=Cc1ccc(C)c(S(=O)(=O)NC2CC2)c1 | 11.6 |
| CCn1c(Cn2cncn2)nnc1C1CCN(C2CCOCC2)CC1 | 15.7 |
| Cc1ncsc1CCN(C)C1CCN(c2ncnc3[nH]cnc23)CC1 | 50.8 |
| COCCCNC(=O)c1cc(-c2cnc(N3CCOCC3)nc2)cn1C | 38.1 |
| NCc1cnn(-c2ccccc2C(=O)NCCc2ccccn2)c1 | 24.4 |
| COCCNC(=O)c1ccc(NCc2csc(C)n2)cc1Cl | 16 |
| O=C(CSC1=NS(=O)(=O)c2cc(F)ccc2N1)Nc1ccc(Cl)cc1 | 3.52 |
| CC(=O)N1CCN(C(=O)Cc2cnc(-c3c(Cl)cccc3Cl)s2)CC1 | 13.8 |
| O=C(Nc1cccnc1-n1cc(Cl)cn1)C1CC1 | 41.5 |
| Cc1nc(CN)cc(N2CCC(O)(c3ccc(Cl)cc3)CC2)n1 | 3.82 |
| CC(CO)(CO)NC(=O)C1CCC(=O)N(Cc2ccc(Cl)cc2)C1 (stereo not drawn) | 35.7 |
| C[C@]1(O)CN(Cc2ccc(C(=O)O)cc2)CC[C@@H]1Oc1cccc(F)c1 | 15.9 |
| C1CC(CN2C[C@@H]3CC[C@H]2CN(Cc2noc(C4CCCC4)n2)C3)C1 | 18.6 |
| Cc1noc(C)c1CN(C)CC(=O)N1CCc2sccc2C1 | 14.4 |
